# Test results as given in PubChem BioAssay (NCI).
# Compounds without any hit were thinned out: in the full panel of roughly 83,000, 20% have a hit.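 Activity criterion: percent growth below 10, measured after cells in 96-well plates were exposed to a single compound concentration for 48 hours.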 Unmarked numbers belong to inactive results. The source made the active and inactive calls.
# Test system: SR leukemia
# Test: NCI-60 one-dose screen, 48 h (100 = growth as untreated, 0 = no growth, -100 = all killed)
# Details: 10 µM unless noted
row,SMILES,growth
1,O=C1/C(=C/c2ccc(F)cc2)CN(C(=O)CCN2CCC(=NO)CC2)C/C1=C\c1ccc(F)cc1,4.41% (active)
2,CC/C=C\C[C@H](O)C/C=C1/C(=O)C=C[C@@H]1C/C=C\CCCC(N)=O,-27% (active)
3,CC/C=C\C[C@H](F)C/C=C1/C(=O)C=C[C@@H]1C/C=C\CCCC(=O)OC,-25.8% (active)
4,Nc1nc2c(c3ncccc13)C(c1ccc(Cl)c(Cl)c1)Cc1ncccc1-2 (stereo unspecified),0.136% (active)
5,Cn1c(=O)c2c(ncn2CC[N+](C)(C)C)n(C)c1=O,94.7%
6,O=C(O)c1cccc2c1-c1ccccc1C2=O,94.2%
7,CCOC(=O)C(C#N)C1CCCCC1 (stereo unspecified),84.3%
8,CCCCNP1(NCCCC)=NP(NCCCC)(NCCCC)=NP(NCCCC)(NCCCC)=NP(NCCCC)(NCCCC)=N1,-51.8% (active)
9,CC(=O)C1=C(O)C=C2Oc3c(C(=O)/C=C/c4cc(C(F)(F)F)cc(C(F)(F)F)c4)c(O)c(C)c(O)c3[C@]2(C)C1=O,-29.3% (active)
10,COc1ccc(OCC(=O)Nc2ccc(-c3nc4ccccc4s3)cc2C)cc1,76.1%
11,CCCCCCCCCC(=O)Oc1ccc(/C(=C(/C)c2ccccc2)c2ccc(OCCN3CCCC3)cc2)cc1,-25.7% (active)
12,COc1cccc(-c2nc3sccn3c2-c2ccnc(NCCCNS(=O)(=O)c3ccc(Cl)cc3)c2)c1,50%
13,CC/C=C\C[C@H](O)C/C=C1/C(=O)C=C[C@@H]1C/C=C\CCCC(=O)NC,-27% (active)
14,COc1cccc(/C=C\C(=O)c2ccccc2)c1,47.5%
15,C=C1CC2(OC1=O)C(=O)Nc1ccccc12 (stereo unspecified),5.16% (active)
16,Cc1ccc2c(c1)C(=O)/C(=C/c1ccc(OCC(=O)c3ccccc3)cc1)O2,107%
17,CCN(C(=O)CN1CCN(c2cc3c(cc2F)c(=O)c(C(=O)O)cn3C2CC2)CC1)c1nc(-c2ccc(OC)cc2)cs1,23.7%
18,CS(CCCCN=C=S)=NC(=O)c1c(F)c(F)c(F)c(F)c1F (stereo unspecified),2.68% (active)
19,Cc1ccccc1CCO,88.7%

row,SMILES,growth
1,O=C(O)c1c([N+](=O)[O-])cnc2ccccc12,135%
2,CC(=O)C1=C(O)C=C2Oc3c(C(=O)/C=C/c4cc(Cl)cc(Cl)c4)c(O)c(C)c(O)c3[C@]2(C)C1=O,-20.5% (active)
3,COc1cc(NC(N)=NCC(C)(C)COc2ccc(C(F)(F)F)cc2)cnc1C#N,49.8%
4,CC1=CC(=O)CC(C)(C)[C@@]1(O)/C=C/[C@@H](C)O,111%
5,OC(c1cc(-c2ccccc2)nc2ccc(Cl)cc12)C1CCCCN1 (stereo unspecified),-25.8% (active)
6,CCC(=O)OCc1cccc(OC)c1,116%
7,CCCCCCCCCCCCCC(=O)C(C)N (stereo unspecified),-2.57% (active)
8,CC1=C(C)C(=O)OC([C@](C)(O)[C@]2(O)CC[C@@]3(O)[C@@H]4C[C@H]5O[C@]56CC=CC(=O)[C@]6(C)[C@H]4CC[C@]23COC(=O)c2ccc(C)o2)C1 (stereo partly specified),2.88% (active)
9,C=C1CC[C@@H]2[C@](C)(COC(C)=O)[C@H](OC(C)=O)CC[C@@]2(C)[C@@H]1CC(Nc1ccc(S(=O)(=O)Nc2ccc(Cl)nn2)cc1)C1=CCOC1=O (stereo partly specified),-5.26% (active)
10,CC(C)[C@H]1COC(=O)N1[C@@H]1C(=O)N([C@@H](CCC(=O)N2CCN(C3CCCC3)CC2)C(=O)N[C@@H]2CCCc3ccccc32)[C@@H]1/C=C/c1cccc(Br)c1,-18.9% (active)
11,Cc1cc(Cl)ccc1Nc1nc(C(F)(F)F)ccc1C(=O)N/N=C/c1ccc(F)cc1,-30.8% (active)
12,Cn1c(=O)c2[nH]c(C(O)C(O)C(O)C(O)CO)nc2n(C)c1=O (stereo unspecified),105%
13,C(=N\Nc1ccccn1)/c1ccccn1,15.8%
14,COc1cccc(-c2cn3c(ccc4ccccc43)n2)c1,31.9%
15,COc1ccc2c(c1)C(=O)/C(=C/c1cccc(OCC(=O)Nc3nc4c(s3)CCCC4)c1)O2,-17.2% (active)
16,c1ccc(-c2nc(N3CCOCC3)c3c4c(sc3n2)CCCCC4)nc1,59.6%
17,COc1ccc(-c2cn3c(ccc4ccccc43)n2)cc1,102%
18,COc1cc(OC)c(/C=C/C(=O)c2c(OC)cc(OC)cc2OC)c(OC)c1,-11.9% (active)
19,COc1ccc(-c2cc(-c3ccc(N(C)C)cc3)nc(NC(=O)c3ccncc3)n2)cc1,121%

# Test system: RPMI-8226 leukemia
# Test: as above
# Details: 10 µM unless noted
row,SMILES,growth
1,O=C1/C(=C/c2ccc(F)cc2)CN(C(=O)CCN2CCC(=NO)CC2)C/C1=C\c1ccc(F)cc1,-37.6% (active)
2,CC/C=C\C[C@H](O)C/C=C1/C(=O)C=C[C@@H]1C/C=C\CCCC(N)=O,6.43% (active)
3,CC/C=C\C[C@H](F)C/C=C1/C(=O)C=C[C@@H]1C/C=C\CCCC(=O)OC,-10.4% (active)
4,Nc1nc2c(c3ncccc13)C(c1ccc(Cl)c(Cl)c1)Cc1ncccc1-2 (stereo unspecified),15.8%
5,Cn1c(=O)c2c(ncn2CC[N+](C)(C)C)n(C)c1=O,104%
6,O=C(O)c1cccc2c1-c1ccccc1C2=O,124%
7,CCOC(=O)C(C#N)C1CCCCC1 (stereo unspecified),99.1%
8,CCCCNP1(NCCCC)=NP(NCCCC)(NCCCC)=NP(NCCCC)(NCCCC)=NP(NCCCC)(NCCCC)=N1,-41.7% (active)
9,CC(=O)C1=C(O)C=C2Oc3c(C(=O)/C=C/c4cc(C(F)(F)F)cc(C(F)(F)F)c4)c(O)c(C)c(O)c3[C@]2(C)C1=O,-18.8% (active)
10,COc1ccc(OCC(=O)Nc2ccc(-c3nc4ccccc4s3)cc2C)cc1,66%
11,CCCCCCCCCC(=O)Oc1ccc(/C(=C(/C)c2ccccc2)c2ccc(OCCN3CCCC3)cc2)cc1,-21.8% (active)
12,COc1cccc(-c2nc3sccn3c2-c2ccnc(NCCCNS(=O)(=O)c3ccc(Cl)cc3)c2)c1,9.05% (active)
13,CC/C=C\C[C@H](O)C/C=C1/C(=O)C=C[C@@H]1C/C=C\CCCC(=O)NC,-3.18% (active)
14,COc1cccc(/C=C\C(=O)c2ccccc2)c1,6.17% (active)
15,C=C1CC2(OC1=O)C(=O)Nc1ccccc12 (stereo unspecified),24.4%
16,Cc1ccc2c(c1)C(=O)/C(=C/c1ccc(OCC(=O)c3ccccc3)cc1)O2,216%
17,CCN(C(=O)CN1CCN(c2cc3c(cc2F)c(=O)c(C(=O)O)cn3C2CC2)CC1)c1nc(-c2ccc(OC)cc2)cs1,3.09% (active)
18,CS(CCCCN=C=S)=NC(=O)c1c(F)c(F)c(F)c(F)c1F (stereo unspecified),10.3%
19,Cc1ccccc1CCO,108%

row,SMILES,growth
1,O=C(O)c1c([N+](=O)[O-])cnc2ccccc12,108%
2,CC(=O)C1=C(O)C=C2Oc3c(C(=O)/C=C/c4cc(Cl)cc(Cl)c4)c(O)c(C)c(O)c3[C@]2(C)C1=O,-22.1% (active)
3,COc1cc(NC(N)=NCC(C)(C)COc2ccc(C(F)(F)F)cc2)cnc1C#N,46%
4,CC1=CC(=O)CC(C)(C)[C@@]1(O)/C=C/[C@@H](C)O,109%
5,OC(c1cc(-c2ccccc2)nc2ccc(Cl)cc12)C1CCCCN1 (stereo unspecified),13.1%
6,CCC(=O)OCc1cccc(OC)c1,84.8%
7,CCCCCCCCCCCCCC(=O)C(C)N (stereo unspecified),31.9%
8,CC1=C(C)C(=O)OC([C@](C)(O)[C@]2(O)CC[C@@]3(O)[C@@H]4C[C@H]5O[C@]56CC=CC(=O)[C@]6(C)[C@H]4CC[C@]23COC(=O)c2ccc(C)o2)C1 (stereo partly specified),-17.3% (active)
9,C=C1CC[C@@H]2[C@](C)(COC(C)=O)[C@H](OC(C)=O)CC[C@@]2(C)[C@@H]1CC(Nc1ccc(S(=O)(=O)Nc2ccc(Cl)nn2)cc1)C1=CCOC1=O (stereo partly specified),-19.2% (active)
10,CC(C)[C@H]1COC(=O)N1[C@@H]1C(=O)N([C@@H](CCC(=O)N2CCN(C3CCCC3)CC2)C(=O)N[C@@H]2CCCc3ccccc32)[C@@H]1/C=C/c1cccc(Br)c1,14.6%
11,Cc1cc(Cl)ccc1Nc1nc(C(F)(F)F)ccc1C(=O)N/N=C/c1ccc(F)cc1,-41.5% (active)
12,Cn1c(=O)c2[nH]c(C(O)C(O)C(O)C(O)CO)nc2n(C)c1=O (stereo unspecified),110%
13,C(=N\Nc1ccccn1)/c1ccccn1,35.5%
14,COc1cccc(-c2cn3c(ccc4ccccc43)n2)c1,31.8%
15,COc1ccc2c(c1)C(=O)/C(=C/c1cccc(OCC(=O)Nc3nc4c(s3)CCCC4)c1)O2,-6.7% (active)
16,c1ccc(-c2nc(N3CCOCC3)c3c4c(sc3n2)CCCCC4)nc1,35.5%
17,COc1ccc(-c2cn3c(ccc4ccccc43)n2)cc1,92.1%
18,COc1cc(OC)c(/C=C/C(=O)c2c(OC)cc(OC)cc2OC)c(OC)c1,-6.66% (active)
19,COc1ccc(-c2cc(-c3ccc(N(C)C)cc3)nc(NC(=O)c3ccncc3)n2)cc1,93%
